Records with an inconclusive call do not appear. Entries that show only a call come without a potency. Active and inactive are the calls of the source. Calls follow the shape of the dose curve; as a rule, active = well fitted inhibition curve with a large enough effect; inconclusive = small, poorly fitted or top-dose-only effect; inactive = flat fitted curve, though single readings scatter.
test: CHOP2 Reporter Counterscreen Assay for Inhibitors of Ubiquitin-specific Protease USP2a; details: purified enterokinase, fluorogenic substrate, 485/531 nm; series mostly up to 38.3 µM;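 also: activated enterokinase alone at 50 pM in a cell-free format rather than USP2a or CHOP2; nearly all actives have a fitted effect of over 55% in size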
Outline: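 Cell-free counterscreen with pre-activated enterokinase alone (50 pM final) in 20mM Tris-HCl pH 8.0, 2mM CaCl2, 2mM beta-mercaptoethanol, 0.05% CHAPS; compound preincubation 30 min RT, reporter substrate 25nM final, fluorescence read after 10 min (Ex 485/Em 531).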
Potency is read from the fitted curve at half-maximal effect.

SMILES | Potency
O=c1oc2c(CN3CCCCC3)c(O)ccc2c2c1CCCCC2 | inactive
COc1cccc(-c2csc3nnc(SCC(=O)NCc4cccs4)n23)c1 | inactive
CCc1nnc(NC(=O)CSc2nccn2-c2cccc(C)c2)s1 | inactive
Cn1nnnc1Sc1ncnc2scc(-c3ccc4c(c3)OCO4)c12 | inactive
COc1ccc(CN(Cc2cc3cc(C)ccc3[nH]c2=O)C(=O)N(C)C)cc1 | inactive
CCC(=O)Nc1c2c(nn1-c1ccc(F)cc1)CS(=O)C2 (centres undefined) | inactive
COc1ccc(OC)c(NC(=O)CSc2nc(O)cc(=O)n2CC(C)C)c1 | inactive
C=CCn1c(NCc2cc(C)ccc2O)nc2ccccc21 | inactive
CC(C)C(C(=O)O)N1C(=O)/C(=C/C=C/c2ccco2)SC1=S (centres undefined) | 2000 nM (active)
CCC(C(=O)NCc1ccccc1OC)n1nc(C)n2c(cc3occc32)c1=O (centres undefined) | inactive
CC(C)c1ccc(CCNC(=O)c2ccc([N+](=O)[O-])cc2)cc1 | inactive
Cc1ccc(CNC(=O)CCNS(=O)(=O)c2ccc(C)cc2)cc1 | inactive
Cc1ccc(NC(=O)CSc2nc(O)cc(=O)n2-c2ccc(C)cc2)cc1 | inactive
CC(=O)COc1ccc2c(-c3ccccc3)cc(=O)oc2c1 | inactive
CN(C)C=Nc1ncc2c3ccccc3n(CCN(C)C)c2c1C#N | inactive
O=C(NCc1ccccc1)C1CCC1 | inactive
O=C(NC1CCCCC1)C(c1ccco1)N(Cc1ccco1)C(=O)c1ccco1 (centres undefined) | inactive
CC(=O)OCC(=O)Nc1ccc(Cl)cc1Cl | inactive
COc1ccc(/C=C\C(=O)O[C@@H]2C(O)C(O[C@@H]3OC(C)[C@H](O[C@@H]4OCC(O[C@H]5O[C@H](CO)[C@@H](O)C(O)C5O)C(O)C4O)C(O)C3O)[C@H](OC(=O)[C@]34CCC(C)(C)C[C@@H]3C3=CCC5[C@@]6(C)CC(O)C(O[C@@H]7OC(CO)C(O)[C@H](O)[C@H]7O)[C@@](C)(C(=O)O)C6CC[C@@]5(C)[C@]3(CO)CC4)O[C@H]2C)cc1 (some centres undefined) | inactive

Reference: PubChem BioAssay AID493169 (National Center for Advancing Translational Sciences (NCATS), 2011)
